± gives the standard deviation. Whole data set: some 3,700 sequences, median “pre-steady-state target cleavage rate” near 0.02, cut for the highest 2% near 0.23. What follows is part of a selection rich in the highest values, with near analogues and random picks from the rest. Where only a bound is given, the exact number is not on record here.

For the experiment, the system named is MILI (PIWIL2) piRISC loaded with Kctd7 piRNA (26 nt). Kind of experiment: pre-steady-state target cleavage rate (min^-1); MIWI and MILI are mouse PIWI proteins and EfPiwi is from a freshwater sponge; tags in brackets are library labels; higher = faster piRNA-guided slicing of the target. The settings on record: guide: Kctd7 piRNA 5'p-UGUUAAUCUCUCAGAGAAGGUGACAG; auxiliary factor: 500 nM mouse GTSF1. On the procedure:
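Cleave-'n-Seq: a library of target RNAs (target site embedded in constant flanks, ACAGCATTCCGCGTTAGTGATATCCG... 5' flank; DNA-blocked outside the site) at 0.1 nM was incubated with 1 nM active mouse MILI or MIWI piRISC (synthetic 5'-monophosphorylated piRNA guide) with or without 500 nM mouse GTSF1 at 33 °C for 1 min to 16 h. Uncleaved targets were sequenced and normalised to non-target controls, and the pooled three trials were fitted to a burst-and-steady-state model to give the pre-steady-state cleavage rate (min^-1; k3 is constrained to at most 1e-4). Sequence is the target site only; target names encode pairing extent (gX:gY) and contiguous / 1-mismatch / 2-mismatch / bulge geometry. Fits with R² ≤ 0 are excluded.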
UAGUGAGUCACCUUCUCUGAGAGUUUAACA: the “pre-steady-state target cleavage rate” value amounted to 0.277 ± 0.061.
As for UAGUGUGUCACCUUGCUCUGAGAGAUUAACA, the “pre-steady-state target cleavage rate” value is 0.248 ± 0.061.
With UAGUGUGUCACCUUCUCUGAGAGAUUACCA, the “pre-steady-state target cleavage rate” value worked out at 0.197 ± 0.037.
Turning to UAGUGUGUCACCUUCUGUGAGAGUUUAACA, the “pre-steady-state target cleavage rate” value was found to be 0.0964 ± 0.027.
Next, UAGUGAGUCACCUUCUCUGAGAGAUUAACCA: 0.219 ± 0.017; UAGUCUGUCACCUUCUCUGAGAGAUGUAACA: 0.211 ± 0.03; UAGUGUGUCACCAUCUCUGAGAGAUUAUGA: 0.0243 ± 0.0082.
The figure for UAGUGACACACCAACUCUGAGAGAUUAAGA is 0.018 ± 0.0037; for UAGUGACACACCUUCUCUCAGAGAUUAUGA it is 0.00858 ± 0.0045.
The figure for UAGUCUGUCACCUUCUCUGAGAGAUAACA is 0.0928 ± 0.025; for UAGUGACAGUGGAAGAGAGAGAGAUUGAACA it is less than 0.0001; for UAGUCUGUCACCUGCUCUGAGAGAUUAACA it is 0.175 ± 0.011.
With UAGUGAGUCACCUUCUCUGAGAGAGUUAACA, the “pre-steady-state target cleavage rate” value stood at 0.257 ± 0.044.
The figure for UAGUGAGUGACCUUCUCUGAGAGAUUAACA is 0.157 ± 0.0097.
On to UAGUGAGUCACCUUCUCUGAGAGACUUAACA, for which the “pre-steady-state target cleavage rate” value came to 0.137 ± 0.032.
The figure for UAGUGAGUCACCUUCUCUGAGAGUUUAUCA is 0.132 ± 0.049.
Next, UAGUGAGUCACCUUCUCUGAGAGUAUUAACA: 0.158 ± 0.019; UAGUGACUCACCUUCUCUGAGAGAUUAUACA: 0.114 ± 0.021; UAGUGAGUCACCUUCUCUGAGAGUUAAACA: 0.297 ± 0.086.
Next, UAGUGACACUCCUUCUCUGAGUGAUUAACA: 0.00415 ± 0.0032; UAGUGUGUCACCUUUUCUGAGAGAUUAACA: 0.249 ± 0.02; UAGUGUGUCACCUUCUCUGAGAAAUUAACA: 0.112 ± 0.019.
On to UAGUCUGUCACCUUCUCUGAGAGGUUAACA, for which the “pre-steady-state target cleavage rate” value worked out at 0.198 ± 0.025.
As for UAGUCUGUCACCAACUCUGAGAGAUUAAGA, the “pre-steady-state target cleavage rate” value turned out to be 0.047 ± 0.0083.
The figure for UAGUGAGUCACCUUCUCUGAGAGAUAAAGA is 0.00919 ± 0.0072; for UAGUGACAGUGGAACUCUGACAGAUUAUCA it is less than 0.0001; for UAGUCUGUCACCAUCACUGAGAGAUUAACA it is 0.11 ± 0.0083.
The figure for UAGUCUCUCACCUUCUCUGAGAGUUUAACA is 0.183 ± 0.024.
Next, UAGUGUGUCACCUACUCUGAGAGAUUUACA: 0.25 ± 0.052; UAGUGUGUCACCUUCUCUGAGAGAUCUAACA: 0.306 ± 0.071.
In the case of UAGUGAGUCACCUUCUGUGUGAGAUUAACA, the “pre-steady-state target cleavage rate” value stood at 0.0434 ± 0.0067.
With UAGUGAGUCACCUUCUCUGAGAGAUCUAACA, the “pre-steady-state target cleavage rate” value was found to be 0.171 ± 0.035.
Next, UAGUGUGUCAGCUUCUCAGAGAGAUUAACA: 0.0938 ± 0.0081; “UAGUGACAGUCCUUCUCUGAGAGUAAUUGA [g8:g20:cont:t1A]”: less than 0.0001.
The figure for UAGUGAGUCACCUUCCUGAGAGAUUAACA is 0.119 ± 0.038.
Next, UAGUGUGUCACCUUCUCUGAGAGAAUUAACA: 0.277 ± 0.048.
Take UAGUGAGUCACCUUCCCUGAGAGAUUAACA: the “pre-steady-state target cleavage rate” value amounted to 0.394 ± 0.074.
The figure for UAGUGUGUCACCUUCUCUGAAAGAUUAACA is 0.0569 ± 0.011.
The figure for UAGUGACUCACGUUCUCUGAGAGAUUUACA is 0.0554 ± 0.015; for UAGUGACUCACCUUCUCUGAGAGAUUUUCA it is 0.0728 ± 0.019.
The figure for UAGUGACUCAUCCUUCUCUGAGAGAUUAACA is 0.0582 ± 0.0061; for UAGUGUGUCACCUUCCCUGAGAGAUUAACA it is 0.301 ± 0.056; for UAGUGAGUCACCUUCUCUGAGAGAUUCAACA it is 0.279 ± 0.054.
Turning to UAGUGUCAGACCUUCUCUGAGAGAUUAACA, the “pre-steady-state target cleavage rate” value was 0.108 ± 0.012.
The figure for UAGUGUGUCACCUUCUCUCUGAGAUUAACA is 0.0138 ± 0.004.
The figure for UAGUGAGUCACCUUCUCUGAGAGAUUACCA is 0.251 ± 0.05; for UAGUGAGUCACCUUCUCAGAGAGAUUUACA it is 0.0954 ± 0.024.
Next, UAGUGACAGUCCUUCUCUGAGAGAUUAACCA: 0.0785 ± 0.0063.
With UAGUGAGUCACCUUCUCUGAGAGAUUACACA, the “pre-steady-state target cleavage rate” value amounted to 0.187 ± 0.038.
The figure for UAGUGAGUCACCUUCUCUGAGAGAGUAACA is 0.239 ± 0.063; for UAGUGUGUCACCUACUCUGAGAGAUUAUGA it is 0.0343 ± 0.015; for UAGUGAGUCACCUUCUCGAGAGAUUAACA it is 0.0598 ± 0.015.
The figure for UAGUGAGUACCUUCUCUGAGAGAUUAACA is 0.113 ± 0.014; for UAGUCUGUCACCUUCUCUGAGAGAGUUAACA it is 0.297 ± 0.035; for UAGUGACUCACCUUCUGUGAGAGUUUAACA it is 0.0308 ± 0.01.
For UAGUGACACACCAUCUCUGAGAGAUUAUGA, the “pre-steady-state target cleavage rate” value worked out at 0.00752 ± 0.0041.
Next, UAGUGACUCAGCUUGUCUGAGAGAUUAACA: 0.112 ± 0.0088.
Regarding UAGUGUGUCACCUGCUCUGAGAGAUUAACA, the “pre-steady-state target cleavage rate” value is 0.157 ± 0.012.
The figure for UAGUCUGUCACCUUCUCAGAGAGAAUAACA is 0.0517 ± 0.017.
In the case of UAGUCAGUCACCUUCUCUGAGAGAUUAACA, the “pre-steady-state target cleavage rate” value was determined as 0.249 ± 0.016.
Consider “UAGUGACACACCUUCUCUGAGAGAUUAACA [g2:g22:cont:t1A]”, for which the “pre-steady-state target cleavage rate” value amounted to 0.178 ± 0.01.
Next, UAGUGACAGUCCUUCUCUAAGAGAUUAACA: 0.0523 ± 0.012; UAGUCUGUCACCUUCUCUGAGAGAUUUUCA: 0.12 ± 0.031; UAGUGACACACCUUCUGAGAGAGAUUAUGA: 0.0134 ± 0.0078.
The figure for UAGUGACUCACCUUCUCUGAGGGAUUAACA is 0.0864 ± 0.011.
The figure for UAGUCUGUCACCUUCUCUGAGAGUUAACA is 0.278 ± 0.082; for UAGUGACCCACCUUCUCUGAGAGAUUAACA it is 0.286 ± 0.039.
Take UAGUGACUGUCCUUCUCUGAGAGAUUAACA: the “pre-steady-state target cleavage rate” value came out at 0.2 ± 0.016.
Next, UAGUGACAGUCCUUCUCUGAUGAGAUUAACA: 0.00278 ± 0.0025.
For UAGUGACACACCUUCUCUGAGAGAUUCAACA, the “pre-steady-state target cleavage rate” value came to 0.244 ± 0.061.
Next, UAGUCUGUCACCUUCUCUGAGAGCUUAACA: 0.148 ± 0.016.
Consider UAGUGAGUCACCUUCUCUGAGAGAUAAACA, for which the “pre-steady-state target cleavage rate” value was 0.249 ± 0.052.
Turning to UAGUGUCUCACCUUCUCUGAGAGAUUUACA, the “pre-steady-state target cleavage rate” value was determined as 0.196 ± 0.043.
Next, UAGUGAGUCACCUUCUCUGAGGAGAUUAACA: 0.0247 ± 0.011; UAGUGACAGUCCUUCUCUGAGUCAUUAAGA: less than 0.0001; UAGUCUGUCACCUUCUCUGAGAGUUUUACA: 0.171 ± 0.054.
Regarding UAGUGACAGACCUCUCUCUGAGAGAUUAACA, the “pre-steady-state target cleavage rate” value is 0.0375 ± 0.0076.
Next, UAGUGAGUCACCUUCUCUGAGAGAUUUUCA: 0.145 ± 0.044; UAGUGUGUCACCUUCUCUGAGAGAUUUAACA: 0.391 ± 0.052.
The figure for UAGUGAGUCACCUUCUCUGUGAGAUAAACA is 0.0242 ± 0.0096; for UAGUGACAGACCUUGUCUGAGAGAUUAACA it is 0.0481 ± 0.0096; for UAGUGAGUCACCUUCUCUGAGAGAUUAAAA it is 0.135 ± 0.037.
Next, UAGUGACAGACCUUAUCUGAGAGAUUAACA: 0.0894 ± 0.017.
Consider UAGUGAGUCACCUUCUCUGAGAGUUAACA, for which the “pre-steady-state target cleavage rate” value stood at 0.253 ± 0.077.
Next, UAGUCUGUCACCUUCUCUGAGAGAUUAAACA: 0.147 ± 0.018.
Next, UAGUGUGAGACCUUCUCUGAGAGAUUAACA: 0.101 ± 0.0091.
The figure for UAGUGACUCACCUUGCUCUGAGAGAUUAACA is 0.048 ± 0.016; for UAGUCUGUCACCUUCUCUGAGAGAUAUAACA it is 0.235 ± 0.03.
Consider “UAGUGACAGUGCUUCUCUGAGAGAUUAACC [g2:g19:cont:t1C]”, for which the “pre-steady-state target cleavage rate” value worked out at 0.0223 ± 0.0053.
The figure for UAGUGUGUCAGCUUCUGUGAGAGAUUAACA is 0.129 ± 0.013.
The figure for UAGUGACAGACGUACUCUGAGAGAUUAACA is 0.014 ± 0.0034.

The values are drawn from the supplement of paper PMC10338343.
